Measured values published in PubChem BioAssay.
The source made the active and inactive calls.

Experiment: resazurin metabolic signal in HepG2 cells – cell-based, resazurin fluorescence, 24 h, PK04 Diversity Set, profiling panel (AID 1172); also: test concentration not given here
Conditions: HepG2 viability, higher = more signal

SMILES	z-score
CO[C@H]1O[C@H](CO)[C@@H](OC(=O)Nc2ccc(Oc3ccccc3)cc2)[C@H](OC(=O)Nc2ccc3c(c2)OCO3)[C@H]1OC(=O)Nc1ccc2c(c1)OCO2	-0.692
CC(C)=CCCC(C)=CC(O)C1C=CC2C(=O)N(C)C(=O)C2N1Nc1ccccc1 (stereo not drawn)	-1.34
CCOC(=O)C[C@H]1[C@H](OC(=O)c2ccc(-c3ccccc3)cc2)[C@@H](NC(=O)Cc2ccc(OC)cc2)c2cc(OCCCO)ccc2N1C(=O)c1ccccc1	-0.616
CC(C)C[C@@H]1NC(=O)[C@@H]2C[C@H](C(=O)NCc3ccc(F)cc3)[C@H](c3cccc(OCCO)c3)N2C1=O	0.137
NC(=O)NCC#Cc1ccc2c(c1)[C@]1(C(=O)N2)[C@H](c2ccccc2OCCO)N2[C@H](c3ccccc3)[C@H](c3ccccc3)OC(=O)[C@H]2[C@@H]1C(=O)Nc1nc2ccccc2s1	0.851
C=C(CCCC)/C(=C/C[C@@H](OC(=O)c1ccncc1)c1ccc(OCCO)cc1)c1cc(C(=O)OC)ccc1OC	0.691
C=C(C)[C@@H]1CC=C(C(O)C2C=CC3C(=O)N(C)C(=O)C3N2Nc2ccccc2)CC1 (stereo partly drawn)	-0.709
O=C1N[C@@H](Cc2ccccc2)C(=O)N2[C@@H]1C[C@@H](C(=O)O)[C@H]2c1cccc(OCCO)c1	-1.6
COC(=O)C(CC#Cc1ccc2c(c1)[C@]1(C(=O)N2)[C@H](c2ccc(OCCO)cc2)N2[C@H](c3ccccc3)[C@H](c3ccccc3)OC(=O)[C@H]2[C@@H]1C(=O)Nc1nc2ccccc2s1)C(=O)OC	1.51
C=CCN1C(=O)[C@@]2(Cc3ccccc31)N=C(c1ccc(OCCCO)cc1)O[C@H]2c1ccccc1	-0.0935

Experiment: budding yeast growth changes without added modifier – OD600, strain BY4716, 24 h, basal condition, primary screen (AID 1173)
Conditions: S. cerevisiae BY4716 growth, OD600, 24 h; higher = more signal, called active from +8 up or from −8 down

SMILES	z-score
COc1cc2c(cc1OC)CN(C(=O)[C@H]1[C@@H]3C(=O)O[C@@H](c4ccccc4)[C@@H](c4ccccc4)N3[C@@H](c3ccc(O)cc3)[C@]13C(=O)Nc1ccccc13)CC2	0.744 (inactive)
C=CCNC(=O)[C@@H]1[C@H]2C(=O)O[C@H](c3ccccc3)[C@H](c3ccccc3)N2[C@H](c2ccc(OCCO)cc2)[C@@]12C(=O)Nc1ccc(C#CCC(C(=O)OC)C(=O)OC)cc12	1.12 (inactive)
COCCOC(=O)N1C(=O)[C@@]2(c3cc(C#CC4(O)CCCCCC4)ccc31)[C@H](c1ccc(OCCO)cc1)N1[C@H](c3ccccc3)[C@H](c3ccccc3)OC(=O)[C@H]1[C@@H]2C(=O)N1CCN(c2ncccn2)CC1	2.29 (inactive)
CC1(C)[C@@H]2CC(C(O)C3C=CC4C(=O)N(c5ccccc5)C(=O)C4N3Nc3ccc([N+](=O)[O-])cc3)=C[C@H]1C2 (stereo partly drawn)	0.318 (inactive)
NC(=O)NCC#Cc1ccc2c(c1)[C@]1(C(=O)N2)[C@H](C(N)=O)[C@H]2C(=O)O[C@H](c3ccccc3)[C@H](c3ccccc3)N2[C@@H]1c1ccc(O)cc1	-0.911 (inactive)
O=C(c1ccccc1)N1Cc2ccccc2C[C@@]2(COC(c3ccc(OCCCO)cc3)=N2)C1=O	-0.264 (inactive)
C=CC[C@]1(C(=O)NCc2ccccc2)N=C(c2ccc(OCCCO)cc2)O[C@H]1c1ccccc1N=[N+]=[N-]	-0.737 (inactive)
CC1CC/C=C\[C@H]2OC34C=CCN(C(C)(C)C)C(=O)[C@H]3N(C(C)CO)C(=O)[C@@H]4C2C(=O)O1 (stereo partly drawn)	-0.623 (inactive)
CCOC(=O)C[C@H]1[C@H](OC(=O)c2ccc(C(=O)c3ccccc3)cc2)[C@@H](NC(=O)c2ccccc2)c2cc(OCCCO)ccc2N1C(=O)Cc1ccc(OC)cc1	0.0931 (inactive)
COCCOC(=O)N1C(=O)[C@@]2(c3cc(C#CCNC(N)=O)ccc31)[C@H](C(=O)Nc1nc3ccccc3s1)[C@H]1C(=O)O[C@H](c3ccccc3)[C@H](c3ccccc3)N1[C@@H]2c1ccc(OCCO)cc1	1.83 (inactive)
CC(C)OC(=O)C=C1C[C@@H](c2ccccn2)O[C@@H](c2ccccn2)O1	-1.97 (inactive)
COC(=O)C(CC#Cc1ccc2c(c1)[C@]1(C(=O)N2)[C@H](c2ccc(OCCO)cc2)N2[C@H](c3ccccc3)[C@H](c3ccccc3)OC(=O)[C@H]2[C@@H]1C(=O)N1CCc2cc(OC)c(OC)cc2C1)C(=O)OC	2.53 (inactive)
COc1ccc([Si](C)(C)[C@H]2[C@H](CC(=O)N3Cc4ccccc4C[C@H]3CO)O[C@@]3(C(=O)N(Cc4cccc(N5CCC5=O)c4)c4ccccc43)[C@@H]2C)cc1	0.472 (inactive)
